# The source made the active and inactive calls. Rule as the data show it, unless noted: active = inhibition above about 80%; inactive = the rest.
# Tests used:
# [1] = growth inhibition, single agent or in combination, cell-based, chromothripsis tumors, cisplatin or BGB combos (AID 1671449); conditions: LFS_MB_P medulloblastoma cells;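 also: cells exposed for 96 hours; 0% = vehicle DMSO and 100% = killing by high DMSO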
# [2] = growth inhibition, single agent and combos, cell-based, chromothripsis tumors, cisplatin or BGB combos (AID 1671450); conditions: HDN33 neuroblastoma cells, stronger effect = higher value;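 also: cells exposed to compound for four days; 0% = vehicle DMSO and 100% = cell killing by high DMSO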
# [3] = growth inhibition, single agents and combos, ICB984, cell-based, cisplatin or BGB combos, synergistic combos for chromothripsis tumors (AID 1671451; call rule not given here;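 also: cells exposed for 96 hours before readout; 0% = vehicle DMSO and 100% = killing by high DMSO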); conditions: ICB984 medulloblastoma cells, drug combinations, stronger effect = higher value
# [4] = growth inhibition, single agents and combos, LFS_MB_1R, cell-based, cisplatin or BGB combos, synergistic combos for chromothripsis tumors (AID 1671452); conditions: LFS_MB_1R medulloblastoma cells, stronger effect = higher value;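 also: cells exposed for 96 hours before readout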
# [5] = growth inhibition, single agents and combos, HTB85, cell-based, BGB or cisplatin IC20 combos, synergistic combos for chromothripsis tumors (AID 1671453); conditions: HTB85 osteosarcoma cells, drug combinations, stronger effect = higher value;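 also: cells exposed for 96 hours before readout; 0% = vehicle DMSO and 100% = high DMSO killing control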
# [6] = growth inhibition, single agents and combos, CRL2098, cell-based, BGB or cisplatin IC20 combos, synergistic combos for chromothripsis tumors (AID 1671454); conditions: CRL2098 osteosarcoma cells, drug combinations, stronger effect = higher value;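 also: cells exposed for 96 h before readout; 0% = vehicle DMSO and 100% = killing by high DMSO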
# [7] = growth inhibition, single agents and combos, HD-MB03, cell-based, BGB or cisplatin IC20 combos, synergistic combos for chromothripsis tumors (AID 1671455; in the data active = inhibition above about 83%;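 also: 0% = vehicle DMSO and 100% = high DMSO as cytotoxic control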); conditions: HD-MB03 medulloblastoma cells, stronger effect = higher value
# [8] = growth inhibition, single agents and combos, UWB1.289, cell-based, BGB or cisplatin combos, synergistic combos for chromothripsis tumors (AID 1671456); conditions: UWB1.289 ovarian carcinoma cells, stronger effect = higher value;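 also: cells exposed to compound for four days; 0% = vehicle DMSO and 100% = killing by high DMSO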
# [9] = growth inhibition, single agents and combos, LFS_MB_2R, cell-based, cisplatin combos, synergistic combos for chromothripsis tumors (AID 1671457); conditions: LFS_MB_2R medulloblastoma cells, stronger effect = higher value;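 also: cells exposed to compound for four days before readout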
# [10] = growth inhibition, MDA-MB-436, cell-based, BGB or cisplatin combos, synergistic combos for chromothripsis tumors (AID 1671458; call rule not given here;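 also: cells exposed for 96 hours; 0% = vehicle DMSO and 100% = killing by high DMSO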); conditions: MDA-MB-436 breast carcinoma growth inhibition, drug combinations, stronger effect = higher value
# [11] = UWB1.289_BRCA1 ovarian cancer growth, cell-based, BGB or cisplatin combinations (AID 1671459); conditions: UWB1.289 BRCA1 ovarian carcinoma, drug combinations, stronger effect = higher value
# [12] = drug combination toxicity in non-malignant astrocytes – cell-based, BGB or cisplatin IC20 combos, cytotoxicity control for chromothriptic childhood tumor combination screen (AID 1671460); conditions: Human astrocytes, viability inhibition, drug combinations, at 0.5 µM, stronger effect = higher value;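 also: cells exposed to compounds for 96 hours before viability readout; 0% = vehicle and 100% = killing control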
# [13] = BT084 cell growth, single and combined drugs, ICGC_MB145, cisplatin and BGB IC40 combos (AID 1671461); conditions: BT084 medulloblastoma cells, drug combinations, stronger effect = higher value;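 also: cells exposed to drugs for 96 hours; 0% = vehicle DMSO and 100% = high DMSO full killing control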
# [14] = RCMB18 cell growth, single agent and combined, cisplatin and BGB IC40 combos (AID 1671462); conditions: RCMB18 medulloblastoma cells, stronger effect = higher value;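 also: cells exposed to compound for four days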
# [15] = CRL1545 cell growth, single agent and combined, cisplatin and BGB IC20 combos (AID 1671464); conditions: CRL1545 osteosarcoma cells, stronger effect = higher value;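 also: cells exposed to compound for 96 hours before readout; 0% = vehicle DMSO and 100% = high DMSO killing control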
# [16] = at 0.5 µM, stronger effect = higher value
# [17] = measured here: combination with BGB IC20, at 0.005 µM
# [18] = measured here: combination with BGB IC40, at 0.005 µM
# [19] = measured here: combination with BGB IC40, at 0.05 µM
# [20] = measured here: combination with cisplatin, at 0.5 µM, stronger effect = higher value
# [21] = measured here: combination with cisplatin, at 5 µM, stronger effect = higher value
# [22] = measured here: with BGB IC20 combination, at 0.5 µM
# [23] = measured here: with cisplatin IC20 combination, at 0.5 µM
# [24] = measured here: 5 uM single agent, at 5 µM
# [25] = measured here: combination with cisplatin, at 0.5 µM
# [26] = measured here: combination with cisplatin, at 5 µM
# [27] = measured here: with BGB IC20, at 0.5 µM
# [28] = measured here: with BGB IC20, at 5 µM
# [29] = measured here: with cisplatin IC20, at 0.5 µM
# [30] = measured here: with cisplatin IC20, at 5 µM
# [31] = measured here: combination with BGB at IC20, at 0.5 µM
# [32] = measured here: combination with cisplatin at IC20, at 0.5 µM
# [33] = measured here: combo with BGB at IC20, at 0.5 µM
# [34] = measured here: combo with cisplatin at IC20, at 0.5 µM
# [35] = measured here: inhibition with BGB combination, at 0.05 µM
# [36] = measured here: inhibition with cisplatin combination, at 0.05 µM
# [37] = measured here: BGB combination, at 0.5 µM
# [38] = measured here: BGB combination, at 5 µM
# [39] = measured here: cisplatin combination, at 0.5 µM
# [40] = measured here: cisplatin combination, at 5 µM
# [41] = BGB combination, concentration series, at 5 µM
# [42] = cisplatin combination, concentration series, at 5 µM
# [43] = measured here: combo with BGB IC20
# [44] = measured here: combo with cisplatin IC20
# [45] = cisplatin combination, at 0.5 µM
# [46] = measured here: BGB IC40 combination 0.05 uM, at 0.05 µM
# [47] = measured here: BGB IC40 combination, at 0.05 µM
smiles,measurement,setting,value
C[C@@H]1COCCN1c1cc(C2(S(C)(=O)=O)CC2)nc(-c2cccc3[nH]ccc23)n1,inhibition,[1]; [16],-25.8% (inactive)
same,inhibition,[1]; [17],7.6%
same,inhibition,[1]; [18],5.5%
same,inhibition,[1]; [19],-17.8%
same,inhibition,[1]; [20],-15.1%
same,inhibition,[1]; [21],49.8%
same,inhibition,"[2]; BGB combo, at 5 µM",86.9%
same,inhibition,[2]; at 0.5 µM,36.8% (inactive)
same,inhibition,"[2]; cisplatin combo, at 5 µM",93.4%
same,inhibition,[2]; [22],34.2%
same,inhibition,[2]; [23],50.8%
same,inhibition,"[2]; single agent, at 5 µM",94%
same,inhibition,"[3]; BGB IC20 combo, at 0.005 µM",23.5%
same,inhibition,"[3]; BGB IC40 combo, at 0.005 µM",27.9%
same,inhibition,"[3]; BGB IC40 combo, at 0.05 µM",49.2%
same,inhibition,[3]; at 0.5 µM,-13.7% (inactive)
same,inhibition,"[3]; cisplatin combo, at 0.05 µM",47.4%
same,inhibition,"[3]; cisplatin combo, at 0.5 µM",1.99%
same,inhibition,"[3]; cisplatin combo, at 5 µM",-26.9%
same,inhibition,[3]; [24],12.7%
same,inhibition,[4]; at 0.5 µM,10% (inactive)
same,inhibition,[4]; [19],-3.56%
same,inhibition,[4]; [25],20.8%
same,inhibition,[4]; [26],56.7%
same,inhibition,[5]; at 0.5 µM,20.9% (inactive)
same,inhibition,[5]; [27],21%
same,inhibition,[5]; [28],63.3%
same,inhibition,[5]; [29],29.2%
same,inhibition,[5]; [30],91.9%
same,inhibition,"[5]; single agent, at 5 µM",73.8%
same,inhibition,[6]; at 0.5 µM,20.1% (inactive)
same,inhibition,[6]; [31],11.9%
same,inhibition,[6]; [32],19.4%
same,inhibition,[7]; at 0.5 µM,38% (inactive)
same,inhibition,[7]; [33],11.4%
same,inhibition,[7]; [34],91.1%
same,inhibition,[8]; at 0.5 µM,63.9% (inactive)
same,inhibition,[8]; [35],6.56%
same,inhibition,[8]; [36],-6.75%
same,inhibition,[9]; at 0.5 µM,13.6% (inactive)
same,inhibition,[9]; [25],20.6%
same,inhibition,[9]; [26],51.4%
same,inhibition,[10]; at 0.5 µM,22.5% (inactive)
same,inhibition,[10]; [37],8.94%
same,inhibition,[10]; [38],45.1%
same,inhibition,[10]; [39],30.1%
same,inhibition,[10]; [40],85.8%
same,inhibition,[11]; [41],93.1%
same,inhibition,[11]; at 0.5 µM,65.4% (inactive)
same,inhibition,[11]; [42],117%
same,inhibition,[12],23.1% (inactive)
same,inhibition,[12]; [43],14.4%
same,inhibition,[12]; [44],30.8%
same,inhibition,[13]; at 0.5 µM,17% (inactive)
same,inhibition,[13]; [45],14.1%
same,inhibition,"[13]; cisplatin combination, at 5 µM",58%
same,inhibition,[13]; [46],-18.4%
same,inhibition,"[13]; single agent, at 5 µM",44.6%
same,inhibition,[14]; at 0.5 µM,25.2% (inactive)
same,inhibition,"[14]; cisplatin combo, at 5 µM",34.6%
same,inhibition,[14]; [47],-0.169%
same,inhibition,[14]; [25],44.8%
same,inhibition,"[14]; single agent, at 5 µM",51.4%
same,inhibition,[15]; at 0.5 µM,76.6% (inactive)
same,inhibition,[15]; [22],71%
same,inhibition,[15]; [23],79.1%
same,inhibition,"[15]; single agent, at 0.05 µM",21.8%
same,inhibition,"[15]; single agent, at 5 µM",97.9%
O=c1[nH]c(=S)[nH]c2nc(-c3ccccc3)c(-c3ccccc3)nc12,inhibition,[1]; [16],-4.47% (inactive)
same,inhibition,[1]; [17],-16.2%
same,inhibition,[1]; [18],-17.7%
same,inhibition,[1]; [19],-55%
same,inhibition,[1]; [20],-17.6%
same,inhibition,[1]; [21],-30.5%
same,inhibition,"[2]; BGB combo, at 5 µM",-12.8%
same,inhibition,[2]; at 0.5 µM,-3.23% (inactive)
same,inhibition,"[2]; cisplatin combo, at 5 µM",-3.41%
same,inhibition,[2]; [22],-5.44%
same,inhibition,[2]; [23],12.5%
same,inhibition,"[2]; single agent, at 5 µM",8.28%
same,inhibition,"[3]; BGB IC20 combo, at 0.005 µM",-5.97%
same,inhibition,"[3]; BGB IC40 combo, at 0.005 µM",-18.7%
same,inhibition,"[3]; BGB IC40 combo, at 0.05 µM",-15.7%
same,inhibition,[3]; at 0.5 µM,-20.3% (inactive)
same,inhibition,"[3]; cisplatin combo, at 0.05 µM",-19.8%
same,inhibition,"[3]; cisplatin combo, at 0.5 µM",-15.9%
same,inhibition,"[3]; cisplatin combo, at 5 µM",-36.6%
same,inhibition,[3]; [24],8.29%
same,inhibition,[4]; at 0.5 µM,-12.5% (inactive)
same,inhibition,[4]; [19],-14.1%
same,inhibition,[4]; [25],-36.2%
same,inhibition,[4]; [26],-28.2%
same,inhibition,[5]; at 0.5 µM,-2.11% (inactive)
same,inhibition,[5]; [27],-2.07%
same,inhibition,[5]; [28],-2.27%
same,inhibition,[5]; [29],-3.18%
same,inhibition,[5]; [30],-32%
same,inhibition,"[5]; single agent, at 5 µM",0.689%
same,inhibition,[6]; at 0.5 µM,-39.5% (inactive)
same,inhibition,[6]; [31],-21.3%
same,inhibition,[6]; [32],-56.3%
same,inhibition,[7]; at 0.5 µM,1.96% (inactive)
same,inhibition,[7]; [33],-7.2%
same,inhibition,[7]; [34],15.9%
same,inhibition,[8]; at 0.5 µM,8.37% (inactive)
same,inhibition,[8]; [35],69.6%
same,inhibition,[8]; [36],18.6%
same,inhibition,[9]; at 0.5 µM,-9.62% (inactive)
same,inhibition,[9]; [25],-6.67%
same,inhibition,[9]; [26],4.64%
same,inhibition,[10]; at 0.5 µM,-2.86% (inactive)
same,inhibition,[10]; [37],-6.6%
same,inhibition,[10]; [38],-11.7%
same,inhibition,[10]; [39],0.551%
same,inhibition,[10]; [40],-30.7%
same,inhibition,[11]; [41],8.97%
same,inhibition,[11]; at 0.5 µM,3.94% (inactive)
same,inhibition,[11]; [42],-14.9%
same,inhibition,[12],4.94% (inactive)
same,inhibition,[12]; [43],4.6%
same,inhibition,[12]; [44],-1.31%
same,inhibition,[13]; at 0.5 µM,-2.6% (inactive)
same,inhibition,[13]; [45],-10.5%
same,inhibition,"[13]; cisplatin combination, at 5 µM",0.186%
same,inhibition,[13]; [46],-24.1%
same,inhibition,"[13]; single agent, at 5 µM",0.55%
same,inhibition,[14]; at 0.5 µM,-2.13% (inactive)
same,inhibition,"[14]; cisplatin combo, at 5 µM",-6.02%
same,inhibition,[14]; [47],-12.2%
same,inhibition,[14]; [25],41.9%
same,inhibition,"[14]; single agent, at 5 µM",-34.1%
same,inhibition,[15]; at 0.5 µM,-17.1% (inactive)
same,inhibition,[15]; [22],-18.6%
same,inhibition,[15]; [23],-18.2%
same,inhibition,"[15]; single agent, at 0.05 µM",-5.63%
same,inhibition,"[15]; single agent, at 5 µM",-50.2%

# Reference: PubChem BioAssay
